This note sets out measurements from the OligoGym collection.
Note: reference of the scale not given here.

The target of one assay is HSPA1A. As to the kind of experiment: pooled miR-30 sensor sort-seq; sequence = guide strand. Particulars: shRNA.
As for TTGTCCAGCACCTTCTTCTTGT, the sensor-assay potency score (higher = more potent) worked out at 0.221.

In the case of TACTAGGAAATGCAAAGTCTTG, the sensor-assay potency score (higher = more potent) was -1.4.

Consider TTAAAAAGAAGAAATAGTCGTA, for which the sensor-assay potency score (higher = more potent) stood at 0.533.

Regarding TAAAAAGAAGAAATAGTCGTAA, the sensor-assay potency score (higher = more potent) was 0.289.

With TTGTCGGCCTCGCTGATCTTGC, the sensor-assay potency score (higher = more potent) was -1.46.

Consider ATCTCTGCATGTAGAAACCGGA, for which the sensor-assay potency score (higher = more potent) is -0.989.

TCAACATTGCAAACACAGGAAA: the sensor-assay potency score (higher = more potent) is -1.05.

With TGCAAAGTCTTGAAGCTCCAAA, the sensor-assay potency score (higher = more potent) is -0.87.

Regarding AAATTGAGAACTGACAAACAGA, the sensor-assay potency score (higher = more potent) is -0.814.

Another assay concerns the target HSPA1L. The description is as above. The settings on record: shRNA.
TAGAGTTTTGTGATGATAGGGT: the sensor-assay potency score (higher = more potent) amounted to 0.798.

As for AACTTAGTCAATACCATCGAAG, the sensor-assay potency score (higher = more potent) was -0.727.

In the case of TTAGTCAATACCATCGAAGAGA, the sensor-assay potency score (higher = more potent) was -1.19.

As for TTGGTTGTCAGAGTAGGTGGTG, the sensor-assay potency score (higher = more potent) was determined as 0.316.

As to TTCTTAGCACATTAAGTCCAGC, the sensor-assay potency score (higher = more potent) was -0.826.

With TTTATATTTCTCAGCATCCAGA, the sensor-assay potency score (higher = more potent) is -0.719.

For TAATCTTGCCCTTCAAACCTTC, the sensor-assay potency score (higher = more potent) was -0.52.

With TTCTCTTATGATCAAACTCATC, the sensor-assay potency score (higher = more potent) is -1.68.

Regarding TAGGGTTACACATCTGCTCCAA, the sensor-assay potency score (higher = more potent) stood at 0.367.

On to TTTATCAGACTCACTAATCTTG, for which the sensor-assay potency score (higher = more potent) is 0.0614.

Regarding TAAGTCCAGCAATCACACCTGC, the sensor-assay potency score (higher = more potent) was -0.0929.

TTTCTCAGCATCCAGAACCATG: the sensor-assay potency score (higher = more potent) was -1.49.
